Source: the supplement of paper PMC8387472
Structures can show the parent of a compound that is named as a salt. ± gives the standard deviation of the averaged measurements.

What follows are compounds tested on mESC LDLR-Dup GFP reporter (SpCas9 MH-deletion repair) (assay: fraction of GFP+ cells relative to DMSO control (fold change); higher = more MH-deletion repair to in-frame LDLR (or more editing)). Conditions: 2 µM; 7 days post-transfection.

| SMILES | fraction of GFP+ cells |
| --- | --- |
| O=P1(NCCCl)OCCCN1CCCl (stereo not given) [Ifosfamide] | 1.11 ± 0.34 |
| C[C@H]1CCC/C=C/[C@@H]2C[C@H](O)C[C@H]2[C@H](O)/C=C/C(=O)O1 [Brefeldin A] | 0.627 ± 0.22 |
| C/C(O)=C(\C#N)C(=O)Nc1cc(Br)ccc1Br | 1.04 ± 0.32 |
| COC[C@H]1OC(=O)c2coc3c2[C@@]1(C)C1=C(C3=O)[C@@H]2CCC(=O)[C@@]2(C)C[C@H]1OC(C)=O [Wortmannin] | 0.685 ± 0.098 |
| C/C=C(\C)C(=O)N[C@@H](c1ccccc1)[C@@H](O)C(=O)O[C@H]1C[C@@]2(O)[C@@H](OC(=O)c3ccccc3)[C@@H]3[C@]4(OC(C)=O)CO[C@@H]4C[C@H](O)[C@@]3(C)C(=O)[C@H](OC(C)=O)C(=C1C)C2(C)C [Cephalomannine] | 1.54 ± 0.41 |
| Cn1c(CCCC(=O)O)nc2cc(N(CCCl)CCCl)ccc21 [Bendamustine HCl] | 1.26 ± 0.33 |
| O=P1(N(CCCl)CCCl)NCCCO1 (stereo not given) [Cyclophosphamide Monohydrate] | 1.78 ± 0.27 |
| CCN1CCN(C(=O)Cc2ccc(Nc3ncc(F)c(Nc4ccc(C(=O)Nc5ccccc5Cl)cc4)n3)cc2)CC1 [Aurora A Inhibitor I] | 0.548 ± 0.13 |
| COc1ccc2c(c1)[nH]c1c(C)nccc12 [harmine hydrochloride] | 1.1 ± 0.11 |
| NC(=O)c1cc(N2CC2)c([N+](=O)[O-])cc1[N+](=O)[O-] | 1.43 ± 0.66 |
| O=C(O)CCCc1ccc(N(CCCl)CCCl)cc1 [Chloroambucil] | 2.44 ± 0.046 |
| CN1CCN(c2ccc([N+](=O)[O-])c3no[n+]([O-])c23)CC1 | 1.37 ± 0.088 |
| COc1ccc2c(c1)/C(=C/c1cnc[nH]1)C(=O)N2 | 1.29 ± 0.051 |
| CCn1cc(C(=O)O)c(=O)c2cc3c(cc21)OCO3 [Oxolinic acid] | 0.941 ± 0.23 |
| Cc1cc(SCc2sc(-c3ccc(C(F)(F)F)c(F)c3)nc2C)ccc1OCC(=O)O | 1.72 ± 0.64 |
